Assay results taken from the supplement of paper PMC11732987, “Enantioselective OTUD7B fragment discovery through chemoproteomics screening and high-throughput optimisation” (Communications Chemistry, 2025).

Legend:
Assay in all cases: log2 ratio of Biotin-Ahx-Ub-VS probe labelling (fragment/DMSO); higher = less target engagement (more negative = stronger competition), active = hit call of the paper (q ≤ 0.05, log2 ratio ≤ -1)
Details in all cases: compound concentration: 200 uM; treatment time: 3 h
USP34 = USP34 (UniProt Q70CQ2)
Sequence of USP34 (Q70CQ2 whole entry, the tested form may be a part): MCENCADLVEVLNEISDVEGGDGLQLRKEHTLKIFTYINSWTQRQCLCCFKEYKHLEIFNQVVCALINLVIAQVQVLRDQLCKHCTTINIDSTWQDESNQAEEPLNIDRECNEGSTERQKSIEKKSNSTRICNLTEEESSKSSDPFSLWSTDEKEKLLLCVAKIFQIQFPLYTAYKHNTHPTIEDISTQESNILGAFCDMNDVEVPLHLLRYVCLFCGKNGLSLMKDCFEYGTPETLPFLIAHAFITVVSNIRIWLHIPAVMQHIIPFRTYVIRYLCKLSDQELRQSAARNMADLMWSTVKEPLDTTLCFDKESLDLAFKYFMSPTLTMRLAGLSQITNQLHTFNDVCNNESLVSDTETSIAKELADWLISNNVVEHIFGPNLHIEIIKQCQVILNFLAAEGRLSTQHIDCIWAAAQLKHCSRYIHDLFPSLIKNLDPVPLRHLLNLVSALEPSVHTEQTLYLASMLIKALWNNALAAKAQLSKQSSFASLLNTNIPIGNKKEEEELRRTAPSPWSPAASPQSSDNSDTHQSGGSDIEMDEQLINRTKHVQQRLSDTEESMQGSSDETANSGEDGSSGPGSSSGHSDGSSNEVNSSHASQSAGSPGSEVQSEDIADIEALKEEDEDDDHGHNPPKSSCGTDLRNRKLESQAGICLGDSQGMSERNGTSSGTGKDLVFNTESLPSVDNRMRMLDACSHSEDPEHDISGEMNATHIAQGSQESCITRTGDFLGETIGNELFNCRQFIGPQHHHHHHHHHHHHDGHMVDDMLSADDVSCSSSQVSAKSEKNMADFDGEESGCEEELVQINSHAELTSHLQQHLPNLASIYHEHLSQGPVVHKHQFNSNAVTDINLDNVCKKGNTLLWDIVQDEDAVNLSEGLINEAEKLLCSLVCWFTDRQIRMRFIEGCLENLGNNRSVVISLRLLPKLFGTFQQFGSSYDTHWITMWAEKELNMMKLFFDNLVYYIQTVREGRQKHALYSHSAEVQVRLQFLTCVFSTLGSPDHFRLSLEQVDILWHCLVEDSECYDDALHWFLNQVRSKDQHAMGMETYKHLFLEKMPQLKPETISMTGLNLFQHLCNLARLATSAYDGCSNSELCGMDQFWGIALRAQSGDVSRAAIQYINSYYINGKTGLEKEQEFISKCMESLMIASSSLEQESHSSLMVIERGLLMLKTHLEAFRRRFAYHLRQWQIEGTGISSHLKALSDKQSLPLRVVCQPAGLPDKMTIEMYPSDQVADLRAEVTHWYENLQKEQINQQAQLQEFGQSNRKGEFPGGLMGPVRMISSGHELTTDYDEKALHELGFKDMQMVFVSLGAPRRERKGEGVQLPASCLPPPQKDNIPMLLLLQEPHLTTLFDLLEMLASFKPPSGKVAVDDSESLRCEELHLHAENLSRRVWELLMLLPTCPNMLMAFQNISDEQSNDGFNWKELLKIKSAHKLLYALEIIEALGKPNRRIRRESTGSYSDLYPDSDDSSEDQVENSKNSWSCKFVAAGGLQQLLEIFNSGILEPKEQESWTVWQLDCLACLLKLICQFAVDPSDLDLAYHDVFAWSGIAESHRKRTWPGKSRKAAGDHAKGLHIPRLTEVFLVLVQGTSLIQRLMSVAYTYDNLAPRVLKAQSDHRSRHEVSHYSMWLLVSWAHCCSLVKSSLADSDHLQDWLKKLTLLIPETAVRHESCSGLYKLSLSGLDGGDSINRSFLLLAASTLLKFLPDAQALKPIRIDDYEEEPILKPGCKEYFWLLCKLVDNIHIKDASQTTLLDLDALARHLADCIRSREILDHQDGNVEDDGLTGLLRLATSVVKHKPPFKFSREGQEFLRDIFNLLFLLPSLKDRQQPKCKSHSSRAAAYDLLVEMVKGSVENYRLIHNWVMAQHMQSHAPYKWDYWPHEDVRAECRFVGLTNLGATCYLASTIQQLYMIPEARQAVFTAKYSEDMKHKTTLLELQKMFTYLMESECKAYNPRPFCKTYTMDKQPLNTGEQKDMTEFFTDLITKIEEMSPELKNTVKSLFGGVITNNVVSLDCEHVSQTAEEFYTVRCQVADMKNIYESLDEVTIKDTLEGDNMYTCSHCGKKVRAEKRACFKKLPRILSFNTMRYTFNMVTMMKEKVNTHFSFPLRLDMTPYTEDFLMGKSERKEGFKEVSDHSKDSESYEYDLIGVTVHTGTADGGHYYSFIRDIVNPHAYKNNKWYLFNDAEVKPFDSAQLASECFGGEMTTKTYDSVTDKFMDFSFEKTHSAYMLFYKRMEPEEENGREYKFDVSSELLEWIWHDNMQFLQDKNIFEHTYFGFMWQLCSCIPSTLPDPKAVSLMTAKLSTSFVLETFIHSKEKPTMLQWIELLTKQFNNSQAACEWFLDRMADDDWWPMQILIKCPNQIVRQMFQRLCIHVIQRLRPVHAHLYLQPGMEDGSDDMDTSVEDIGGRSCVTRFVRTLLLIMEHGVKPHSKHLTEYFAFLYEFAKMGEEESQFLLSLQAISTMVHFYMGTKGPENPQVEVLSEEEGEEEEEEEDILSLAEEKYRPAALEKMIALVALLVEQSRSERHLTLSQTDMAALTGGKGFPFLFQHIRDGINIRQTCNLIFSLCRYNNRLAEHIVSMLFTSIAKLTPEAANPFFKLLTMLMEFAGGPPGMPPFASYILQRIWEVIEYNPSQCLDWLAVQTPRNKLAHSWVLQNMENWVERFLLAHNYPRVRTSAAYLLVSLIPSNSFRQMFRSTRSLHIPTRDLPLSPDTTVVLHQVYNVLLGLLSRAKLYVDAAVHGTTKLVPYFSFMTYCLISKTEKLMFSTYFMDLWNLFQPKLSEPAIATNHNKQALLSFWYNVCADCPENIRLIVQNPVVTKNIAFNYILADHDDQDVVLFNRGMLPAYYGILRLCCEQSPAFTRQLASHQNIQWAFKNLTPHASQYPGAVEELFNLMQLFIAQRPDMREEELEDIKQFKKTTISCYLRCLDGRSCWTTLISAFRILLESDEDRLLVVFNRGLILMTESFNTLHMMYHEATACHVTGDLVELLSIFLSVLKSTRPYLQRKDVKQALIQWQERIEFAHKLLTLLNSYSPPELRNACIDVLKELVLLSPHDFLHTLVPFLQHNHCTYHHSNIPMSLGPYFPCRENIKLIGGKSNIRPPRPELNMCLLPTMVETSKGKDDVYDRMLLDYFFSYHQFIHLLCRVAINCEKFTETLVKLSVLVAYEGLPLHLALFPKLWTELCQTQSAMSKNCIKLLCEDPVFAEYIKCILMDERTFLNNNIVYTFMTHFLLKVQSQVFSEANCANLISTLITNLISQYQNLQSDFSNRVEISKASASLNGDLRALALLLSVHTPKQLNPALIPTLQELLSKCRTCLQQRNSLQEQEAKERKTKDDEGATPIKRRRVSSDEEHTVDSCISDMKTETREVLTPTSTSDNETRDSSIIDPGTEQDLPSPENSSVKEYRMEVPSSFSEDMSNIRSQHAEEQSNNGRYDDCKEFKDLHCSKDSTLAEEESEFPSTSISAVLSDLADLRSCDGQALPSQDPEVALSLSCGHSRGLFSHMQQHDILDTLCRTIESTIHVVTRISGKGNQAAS
How it was run: (§1)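 Global-median-normalised Spectronaut label-free quantities were compared by unpaired t-test, and values are average log2 ratios of fragment over vehicle. Only proteins with ≥2 unique peptides were used. HEK293T lysate (495 µg per sample) was treated in triplicate with fragment at 200 µM or vehicle for 3 h and then with Biotin-Ahx-Ub-VS at 0.5 µM final for 1 h. Labelled DUBs were then NeutrAvidin-enriched, digested with LysC and trypsin, and run by diaPASEF LC-MS/MS.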

USP36 = molecular target: T1, USP36 (UniProt Q9P275)
T1 sequence (whole entry): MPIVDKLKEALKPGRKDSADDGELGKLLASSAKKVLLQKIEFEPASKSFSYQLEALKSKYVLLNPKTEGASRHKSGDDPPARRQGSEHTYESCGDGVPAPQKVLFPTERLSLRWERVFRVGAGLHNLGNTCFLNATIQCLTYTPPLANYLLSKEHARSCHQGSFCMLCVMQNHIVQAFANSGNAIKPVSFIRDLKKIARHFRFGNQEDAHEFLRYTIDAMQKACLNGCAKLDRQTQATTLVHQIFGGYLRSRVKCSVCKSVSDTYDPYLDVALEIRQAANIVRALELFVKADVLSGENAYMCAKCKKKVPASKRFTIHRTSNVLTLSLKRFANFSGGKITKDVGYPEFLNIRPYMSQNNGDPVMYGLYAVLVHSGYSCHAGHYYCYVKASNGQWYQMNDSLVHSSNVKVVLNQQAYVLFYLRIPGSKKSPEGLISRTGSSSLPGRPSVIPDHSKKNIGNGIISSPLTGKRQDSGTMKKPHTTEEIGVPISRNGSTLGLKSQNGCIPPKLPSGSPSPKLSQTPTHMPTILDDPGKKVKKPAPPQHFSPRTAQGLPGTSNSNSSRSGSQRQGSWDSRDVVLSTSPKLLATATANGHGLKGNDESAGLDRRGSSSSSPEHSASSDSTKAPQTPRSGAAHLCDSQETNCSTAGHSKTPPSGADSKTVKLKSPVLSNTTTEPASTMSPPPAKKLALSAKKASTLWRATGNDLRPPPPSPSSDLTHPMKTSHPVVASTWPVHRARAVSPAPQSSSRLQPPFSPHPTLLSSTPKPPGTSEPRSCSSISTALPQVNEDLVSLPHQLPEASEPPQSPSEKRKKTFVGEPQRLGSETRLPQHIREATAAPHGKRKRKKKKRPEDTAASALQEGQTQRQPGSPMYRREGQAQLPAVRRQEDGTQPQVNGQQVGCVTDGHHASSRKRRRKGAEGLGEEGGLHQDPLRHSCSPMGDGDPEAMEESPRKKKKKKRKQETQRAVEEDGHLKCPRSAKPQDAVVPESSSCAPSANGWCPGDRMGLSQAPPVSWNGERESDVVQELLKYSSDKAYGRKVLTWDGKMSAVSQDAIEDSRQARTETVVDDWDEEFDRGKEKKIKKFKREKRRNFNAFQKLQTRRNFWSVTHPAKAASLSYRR
How it was run: as §1

USP38 = molecular target: T2, USP38 (UniProt Q8NB14)
T2 sequence (whole entry): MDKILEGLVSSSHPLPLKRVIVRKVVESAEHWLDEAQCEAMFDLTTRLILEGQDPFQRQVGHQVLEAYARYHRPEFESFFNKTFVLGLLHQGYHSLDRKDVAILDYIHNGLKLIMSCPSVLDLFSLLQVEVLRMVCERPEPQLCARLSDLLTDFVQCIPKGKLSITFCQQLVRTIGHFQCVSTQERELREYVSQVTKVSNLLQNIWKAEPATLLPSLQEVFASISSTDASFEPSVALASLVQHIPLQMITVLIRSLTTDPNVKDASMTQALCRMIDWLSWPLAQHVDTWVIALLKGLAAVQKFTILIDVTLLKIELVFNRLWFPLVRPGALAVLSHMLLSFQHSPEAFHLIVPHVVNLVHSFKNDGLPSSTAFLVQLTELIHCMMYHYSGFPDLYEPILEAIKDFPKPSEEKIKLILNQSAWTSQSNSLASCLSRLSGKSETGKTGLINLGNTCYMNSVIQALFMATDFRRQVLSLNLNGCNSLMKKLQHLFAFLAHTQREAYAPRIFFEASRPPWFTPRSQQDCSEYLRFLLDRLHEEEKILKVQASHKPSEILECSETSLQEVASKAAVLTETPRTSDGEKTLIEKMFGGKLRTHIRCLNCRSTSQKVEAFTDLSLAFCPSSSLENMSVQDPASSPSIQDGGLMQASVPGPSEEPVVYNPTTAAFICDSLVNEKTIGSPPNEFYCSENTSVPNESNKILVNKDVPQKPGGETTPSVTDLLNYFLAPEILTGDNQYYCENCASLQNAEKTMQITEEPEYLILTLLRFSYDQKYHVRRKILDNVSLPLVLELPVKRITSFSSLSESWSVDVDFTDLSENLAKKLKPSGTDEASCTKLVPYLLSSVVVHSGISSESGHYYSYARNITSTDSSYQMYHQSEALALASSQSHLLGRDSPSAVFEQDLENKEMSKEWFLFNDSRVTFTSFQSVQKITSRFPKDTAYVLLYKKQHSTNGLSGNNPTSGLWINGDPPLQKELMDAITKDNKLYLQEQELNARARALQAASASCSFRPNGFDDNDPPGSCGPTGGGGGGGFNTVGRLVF
How it was run: as §1

USP39 = molecular target: T3, USP39 (UniProt Q53GS9)
T3 sequence (whole entry): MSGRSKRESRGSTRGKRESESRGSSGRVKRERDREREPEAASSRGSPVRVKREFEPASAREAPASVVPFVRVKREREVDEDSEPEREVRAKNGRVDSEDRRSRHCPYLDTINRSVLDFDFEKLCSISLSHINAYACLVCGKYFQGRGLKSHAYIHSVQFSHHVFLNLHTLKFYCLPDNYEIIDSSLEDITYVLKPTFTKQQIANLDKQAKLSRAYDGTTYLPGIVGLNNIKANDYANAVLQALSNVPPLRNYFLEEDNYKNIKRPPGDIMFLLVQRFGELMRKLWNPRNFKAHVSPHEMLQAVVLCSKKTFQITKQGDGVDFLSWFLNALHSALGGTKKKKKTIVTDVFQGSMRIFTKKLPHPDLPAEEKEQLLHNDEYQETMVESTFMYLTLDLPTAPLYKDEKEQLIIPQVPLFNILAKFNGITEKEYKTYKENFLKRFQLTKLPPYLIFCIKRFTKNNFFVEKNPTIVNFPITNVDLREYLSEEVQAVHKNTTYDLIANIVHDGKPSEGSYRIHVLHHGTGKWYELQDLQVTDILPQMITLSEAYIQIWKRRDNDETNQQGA
How it was run: as §1

USP4 = molecular target: T4, USP4 (UniProt Q13107)
T4 sequence (whole entry): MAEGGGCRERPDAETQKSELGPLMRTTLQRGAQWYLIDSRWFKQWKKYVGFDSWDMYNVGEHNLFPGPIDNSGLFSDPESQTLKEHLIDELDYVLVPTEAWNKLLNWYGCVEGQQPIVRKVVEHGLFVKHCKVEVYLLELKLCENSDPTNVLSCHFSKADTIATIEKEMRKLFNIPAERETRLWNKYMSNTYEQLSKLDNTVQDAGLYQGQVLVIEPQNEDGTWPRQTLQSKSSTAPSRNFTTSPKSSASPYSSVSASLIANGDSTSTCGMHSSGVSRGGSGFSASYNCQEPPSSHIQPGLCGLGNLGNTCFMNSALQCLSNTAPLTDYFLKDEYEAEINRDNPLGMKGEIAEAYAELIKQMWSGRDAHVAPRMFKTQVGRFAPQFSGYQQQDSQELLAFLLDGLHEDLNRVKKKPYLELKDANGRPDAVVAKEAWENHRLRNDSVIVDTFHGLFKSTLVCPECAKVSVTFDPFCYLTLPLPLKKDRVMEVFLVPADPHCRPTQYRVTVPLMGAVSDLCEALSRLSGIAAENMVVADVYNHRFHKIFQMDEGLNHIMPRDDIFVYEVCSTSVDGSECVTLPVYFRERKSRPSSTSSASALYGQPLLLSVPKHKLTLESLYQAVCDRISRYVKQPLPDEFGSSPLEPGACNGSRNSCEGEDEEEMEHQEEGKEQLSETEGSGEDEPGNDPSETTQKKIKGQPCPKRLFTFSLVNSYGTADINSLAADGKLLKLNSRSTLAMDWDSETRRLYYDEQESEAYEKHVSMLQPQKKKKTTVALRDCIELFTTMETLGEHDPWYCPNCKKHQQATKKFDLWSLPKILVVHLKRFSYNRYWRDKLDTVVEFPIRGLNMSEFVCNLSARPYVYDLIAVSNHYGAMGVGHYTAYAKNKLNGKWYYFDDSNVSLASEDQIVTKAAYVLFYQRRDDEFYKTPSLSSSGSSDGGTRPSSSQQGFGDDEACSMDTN
How it was run: as §1

Measured: log2 ratio of Biotin-Ahx-Ub-VS probe labelling

CN(CCc1ncc(Br)cn1)C(=O)CCl.Cl
inactive: USP34 -0.228 | USP36 -0.122 | USP38 -0.00939 | USP39 0.3 | USP4 -0.0898
